tim23-1 inh: inhibits growth of tim23-1 mutant yeast | S. cerevisiae tim23-1 growth, BacTiter-Glo luminescence, 24 h | inhibition, % at 20 µM | actives 1.3% (n = 330,000) | AID 463212;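 active means growth inhibition of the mutant yeast at or above 50%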;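 further: temperature-sensitive mutant grown at 25 °C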
PfHsp90 set2: growth inhibition of yeast expressing Plasmodium Hsp90. S. cerevisiae expressing PfHsp90, BacTiter-Glo ATP, 48 h; yeast lacking PDR1 and PDR3 efflux regulators. inhibition, % at 9.4 µM. actives 0.32% (n = 310,000);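 active means every replicate shows inhibition above about 80%, whatever the replicate mean, limit read from the data; inconclusive means mean inhibition reaches the set limit but some replicate falls short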
TIM10 inh: inhibits growth of TIM10 yeast strain | inhibition, % at 10 µM | AID 463195 | S. cerevisiae TIM10 strain growth, BacTiter-Glo luminescence, 24 h | actives 1.4% (n = 330,000);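 active means inhibition of 40% or more at the single tested concentration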;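 further: wild-type TIM10 isogenic control strain grown at permissive 25 °C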
SKKanGAS inh: blocks kanamycin growth of S. pyogenes SKKanGAS strain; BacTiter-Glo, 6 h; inhibition, % at 7.5 µM; actives 1.3% (n = 300,000);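 active means mean replicate score, as percent of positive control median, at least 50; inconclusive means mean below 50 but one replicate at or above 50; inactive means mean and every replicate below 50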;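 further: strain carries kanamycin resistance gene driven by streptokinase promoter and grows in 40 µg/ml kanamycin; loss of luminescence reflects streptokinase promoter inhibition or plain growth inhibition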
Calb FLC: C. albicans growth modulation with fluconazole; C. albicans CaCi-2 (fluconazole-resistant clinical isolate) + fluconazole, Alamar Blue growth, 48 h; growth inhibition, % (concentration not given with the values); actives 0.57% (n = 300,000); AID 1979;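 active means growth inhibition above about 58% in most replicates, limit read from the data, passing the limit was not always enough; inconclusive means exactly half the replicates above a set limit; inactive means most replicates below a set limit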;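 further: all wells also contain fluconazole at 8 µg/ml as a sub-toxic cotreatment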
tim10-1 inh: inhibits growth of tim10-1 mutant yeast. S. cerevisiae tim10-1 ts strain growth, BacTiter-Glo, 24 h. inhibition, % at 20 µM. actives 2.2% (n = 330,000). AID 463190;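 active means inhibition of at least 40%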;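 further: mutant grown at 25 °C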
Large screens that a line does not name were inactive. Rows were chosen to be rich in hits. Some 4.7% of all compounds tested hit in one or more screens of this group.

O=C(NCc1nnc(SCC(=O)N2CCCCC2)o1)c1c(F)cccc1Cl	none
CC(C)C(=O)NC(c1cccc([N+](=O)[O-])c1)c1c(O)ccc2ccccc12 (stereo unspecified)	none
CCn1c2ccccc2c2cc(NC(=O)C(C)C)ccc21	Calb FLC 96.0
CCCSc1nsc(NC(=O)Nc2ccc(F)cc2F)n1	SKKanGAS inh 64
Cc1nn(C)c(C)c1/C=C/C(=O)c1ccc(Cl)cc1Cl	Calb FLC 92
CCOc1ccccc1CN1CCN(Cc2csc(C(C)=O)c2)CC1CCO (stereo unspecified)	none
Cc1ccc(C2CC2C(=O)NNC(=S)Nc2cccc(Cl)c2)cc1 (stereo unspecified)	Calb FLC 111.9
COc1cccc(COC(=O)c2sc3nc4n(c(=O)c3c2C)CCC4)c1OC	SKKanGAS inh 93.2 (no result: Calb FLC)
Fc1ccc(CO/N=C/C2=C(Cl)c3ccccc3CC2)cc1	SKKanGAS inh 79
COc1ccccc1CNCC(O)(c1ccc(F)cc1)c1ccc(F)cc1	none
Cc1c(C(=O)Nc2ccc(Oc3ccccc3)cc2)sc2nc3n(c(=O)c12)CCC3	SKKanGAS inh 55.7
COC(C/C=C\[C@@H](O)[C@@H](C)OCc1ccccc1)OC	none (no result: PfHsp90 set2)
CCOC(=O)/C=c1/s/c(=C/c2ccc3cc(OC)ccc3c2)c(=O)n1CC(=O)NCc1ccc2c(c1)OCO2	none (no result: tim23-1 inh, TIM10 inh, SKKanGAS inh, Calb FLC, tim10-1 inh)
O=C(CN1C(=O)NC2(CCCC2)C1=O)Nc1cc(S(=O)(=O)N2CCOCC2)ccc1OCC(F)(F)F	none
Cc1nn(-c2ccc(F)cc2)c(Cl)c1/C=N/NC(=O)c1ccc(O)cc1	none
CC(=O)c1ccc(NC(=O)Nc2cccc3ccccc23)cc1	Calb FLC 81.5 (no result: SKKanGAS inh)
CCC(Oc1ccccc1)C(=O)NC1C(=O)N2C1SC(C)(C)C2C(=O)O (stereo unspecified)	SKKanGAS inh 111.2
Cc1ccc(-n2ncc(Br)c(Br)c2=O)cc1	Calb FLC 96.6 (no result: tim23-1 inh, TIM10 inh, tim10-1 inh)
Cc1ccccc1OCCCC(=O)Nc1ccc(S(=O)(=O)Nc2onc(C)c2C)cc1	none
O=C1C(=C(I)I)c2ccccc2-c2ccccc21	PfHsp90 set2 106 (no result: tim23-1 inh, TIM10 inh, SKKanGAS inh, Calb FLC, tim10-1 inh)
CC(OC(=O)Cc1n[nH]c(=O)c2ccccc12)C(=O)Nc1ccc(Cl)cn1 (stereo unspecified)	SKKanGAS inh 68
COc1ccc(Cc2[nH]n3c(=O)cc(C(C)C)nc3c2-c2ccccc2)cc1	SKKanGAS inh 91
O=S(=O)(Nc1nc2ccccc2nc1Cl)c1ccc2ccccc2c1	SKKanGAS inh 51
Cc1cccc(NC(=O)CSc2n[nH]c(-c3ccncc3)n2)c1C	none
Cc1c(Br)c([N+](=O)[O-])nn1CC(=O)NCCc1c[nH]c2ccccc12	none
CCOC(=O)c1ncccc1NC(=O)CC(=O)Nc1cccnc1C(=O)OCC	none (no result: PfHsp90 set2)
CC(C)(C)c1ccc(C(=O)N/N=C/c2ccccn2)cc1	SKKanGAS inh 63
O=[N+]([O-])c1ccc(O)c(/C=N/Nc2ccccn2)c1	PfHsp90 set2 111 (no result: tim23-1 inh, TIM10 inh, tim10-1 inh)
CC1CCCCN1C(=O)C1COc2ccccc2O1 (stereo unspecified)	none
O=C1c2cccnc2C(=O)N1CNc1ccc(Cl)cc1	Calb FLC 134.0
O=C(NCCS(=O)(=O)c1ccc(Br)cc1)c1ccc(Cl)cc1Cl	none
Cc1cc(=O)[nH]c(SCC(=O)O)c1C#N	none
CS/C(=C\[N+](=O)[O-])Nc1ccc(Cl)cc1	Calb FLC 102
CC(C)C(=O)NC(c1ccco1)c1ccc2cccnc2c1O (stereo unspecified)	SKKanGAS inh 86.9, Calb FLC 97.9
CC(=O)N/C(=C/c1ccc(OS(=O)(=O)c2ccc(C)cc2)cc1)C(=O)NCCCO	none (no result: PfHsp90 set2)
O=C1C(c2ccc(F)cc2)N(Cc2ccc3c(c2)OCO3)C(=O)CN1C1CCCC1 (stereo unspecified)	none
CC(C)c1cccc(C(C)C)c1NC(=O)CNCC(O)c1ccccc1 (stereo unspecified)	none
Cc1csc2ncnc(NCCc3ccccn3)c12	Calb FLC 98.0
S=C(NN=C1CCCCCC1)Nc1ccc(Cl)cc1	none
CCC(=O)NC(=S)Nc1cccc(NC(=O)c2ccccc2C)c1	none
CC1(C)S[C@@H]2[C@H](NC(=O)C(NC(=O)N3CCNC3=O)c3ccccc3)C(=O)N2[C@H]1C(=O)O (stereo partly specified)	SKKanGAS inh 114.5
O=C(OCN1C(=O)c2ccccc2C1=O)c1cc(S(=O)(=O)N2CCOCC2)ccc1F	none (no result: PfHsp90 set2, SKKanGAS inh, Calb FLC)
COc1ccccc1N1CCN(C(=O)C2CC2)CC1	none (no result: PfHsp90 set2)
CCCCN(CCCC)C(=S)N/N=C/c1c(C)[nH]n(-c2ccccc2)c1=O	SKKanGAS inh 88
COc1cccc(C2CC(c3ccc(NS(C)(=O)=O)cc3)=NN2C(=O)c2ccccc2)c1OC (stereo unspecified)	Calb FLC 103
Fc1ccc(/C=C2\CCCC3=C2Nc2ncnn2C3c2ccc(F)cc2)cc1 (stereo unspecified)	SKKanGAS inh 64.0 (no result: PfHsp90 set2)
O=C(Cn1nnc(-c2cccs2)n1)Nc1ccccc1C(F)(F)F	none
CCOC(=O)c1c(-c2ccc(C)o2)csc1NC(=O)COC(=O)c1ccc(NC(N)=O)cc1	SKKanGAS inh 67.9
O=C(N[C@H](CO)[C@H](O)c1ccc([N+](=O)[O-])cc1)C(Cl)Cl	SKKanGAS inh 100.9
Cc1ccc(C(=O)ONC(=O)c2ccc(Cl)cc2)cc1[N+](=O)[O-]	PfHsp90 set2 108
O=S(=O)(c1ccc(F)c(F)c1)N1CCN(S(=O)(=O)c2cccs2)CC1	none
Cc1cccc(NC(=O)c2sc(Cl)nc2-c2ccccc2)c1	SKKanGAS inh 67
Nc1ccc(C#Cc2ccc3oc4ccccc4c(=O)c3c2)cc1	SKKanGAS inh 96.6
COc1c(N2CCNC(C)C2)c(F)cc2c(=O)c(C(=O)O)cn(C3CC3)c12 (stereo unspecified)	SKKanGAS inh 105.4 (no result: PfHsp90 set2, Calb FLC)
O=C1Nc2ccccc2S/C1=C\C(=O)N1CCCC1	none (no result: PfHsp90 set2)
O=C(Cc1ccccc1)N/N=C/c1cc(Br)cc(Br)c1O	SKKanGAS inh 112.1
c1ccc(CC2CCN(C3=Nc4cccc5cccc3c45)CC2)cc1	Calb FLC 86.5
Cc1cc(COC(=O)C2N3C(=O)[C@@H](NC(=O)COc4ccccc4)[C@H]3SC2(C)C)on1 (stereo partly specified)	SKKanGAS inh 102.8
COc1ccc(O)c(C(=O)CC(=O)c2ccccc2C)c1	SKKanGAS inh 60.1, Calb FLC inconclusive
O=C(NCCCc1ccc(F)cc1)C1CCC(=O)N(CCCN2CCCC2=O)C1 (stereo unspecified)	none

Source: PubChem (several laboratories)
